Compounds with a hit are over-represented: about 22% of the library has one in this group of screens.
CHX counter: counter-screen for Shiga toxin inhibitors: cycloheximide protein synthesis inhibition; cell reporter, cycloheximide protein synthesis inhibition counterscreen; max response, %; actives 12% (n = 300,000); AID 2314; in the data active means max response mostly above about 13%, no sharp cut-off; inactive means mostly below about 14%; further: read at 38.3 µM for the half of the compounds with a filed dose; 0% is about no effect
Shiga toxin inh: Shiga toxin inhibition; Vero cells, Shiga toxin protein synthesis inhibition reporter; inhibition, % at 38.7 µM; actives 9.2% (n = 290,000); AID 2315; in the data active means inhibition mostly above about 28%, no sharp cut-off; inactive means mostly below about 43%; further: 0% is about no effect
Pf growth 96h: P. falciparum growth inhibition at 96 hour, primary screen for plastid delayed-death inhibitors. actives 6.9% (n = 320,000). P. falciparum luciferase reporter growth, 96 h. Potency, µM (titrated, usually from 28.7 µM), inactives show at the highest dose activity change, negative = inhibition, most hits filed as inhibitors; further: potency means the concentration at half of the fitted maximal effect; on the % scale 0 is the no-effect control and ±100 the full control effect
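P. falciparum expressing integrated firefly luciferase grown in erythrocytes (2% hematocrit, 0.05% parasitemia final) with compounds for 96 hours at 37 C, 5% CO2. Growth inhibition read as loss of luminescence after adding luciferase detection reagent.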
Pf growth 48h: P. falciparum growth inhibition at 48 hours (one generation). P. falciparum luciferase growth in erythrocytes, 48 h. Potency, µM (series often up to 28.7 µM), for inactives: top-dose activity change, negative = inhibition, usual class: inhibitors. actives 5.9% (n = 310,000). AID 504832; further: potency means the concentration at half of the fitted maximal effect; on the % scale 0 is the no-effect control and ±100 the full control effect
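Cell-based growth assay: transgenic P. falciparum expressing firefly luciferase, cultured in red cells within RPMI 1640 containing 0.5% w/v Albumax, 24 mM bicarbonate and gentamycin. A drop in luciferase activity indicates inhibition.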
LmPK inh: blocks Leishmania mexicana pyruvate kinase activity | Q27686 | purified LmPK, Kinase-Glo ATP luminescence, 1 h | Potency, µM (doses to about 57.5 µM), for inactives: top-dose activity change, negative = inhibition, hits mostly inhibitors | actives 0.37% (n = 290,000) | AID 1721; further: potency means the concentration at half of the fitted maximal effect; on the % scale 0 is the no-effect control and ±100 the full control effect
Target sequence (Q27686 whole entry, looked up): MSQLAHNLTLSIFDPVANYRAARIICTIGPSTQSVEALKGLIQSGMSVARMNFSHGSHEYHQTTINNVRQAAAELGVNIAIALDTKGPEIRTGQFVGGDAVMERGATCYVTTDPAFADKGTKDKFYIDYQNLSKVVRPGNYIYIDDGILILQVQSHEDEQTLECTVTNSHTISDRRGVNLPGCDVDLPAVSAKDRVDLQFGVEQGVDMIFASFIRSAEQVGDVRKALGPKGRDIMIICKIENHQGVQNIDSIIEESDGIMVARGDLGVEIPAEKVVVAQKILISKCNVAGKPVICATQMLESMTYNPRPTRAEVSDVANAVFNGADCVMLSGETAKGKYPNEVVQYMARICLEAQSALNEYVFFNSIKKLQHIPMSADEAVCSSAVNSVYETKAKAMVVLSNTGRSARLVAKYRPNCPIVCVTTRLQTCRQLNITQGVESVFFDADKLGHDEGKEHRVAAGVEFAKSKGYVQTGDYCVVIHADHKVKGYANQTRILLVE
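Purified LmPK (0.1 nM) with 0.5 mM PEP and 0.1 mM ADP in imidazole buffer pH 7.2 with MgCl2/KCl, 1 h at room temperature. ATP formed was read by luciferase luminescence and normalized to no-enzyme and uninhibited controls.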
Starred values were filed as active, the others as inactive; i = inactive; ? = inconclusive; . = no result shown; [ ] = another dose, or the depositor's remark. Unless noted, the call rests on the fitted dose curve; in most records, active means well fitted inhibition curve with a large enough effect; inconclusive means small, poorly fitted or top-dose-only effect, or another doubt; inactive means no such curve, though single readings can be large or run the other way.

SMILES	CHX counter	Shiga toxin inh	Pf growth 96h	Pf growth 48h	LmPK inh
CCOC(=O)COc1ccc(-c2nnc(-c3ccccc3)o2)cc1	-4	30	?	13%	3%
CC1CC(C)CN(C(=O)c2ccc3c(=O)n(Cc4ccc5c(c4)OCO5)c(=S)[nH]c3c2)C1 (stereo not drawn)	-2	-13	7.4µM*	-5%	3%
COC(=O)C1C(=O)c2c([nH]c(C(=O)OC3CCCC3)c2C)CC1C (stereo not drawn)	47*	49	.	26%	0%
CCOC(=O)[C@H]1[C@H]2COc3ccc(OC)cc3[C@@H]2N2C(=O)CN(C)C(=O)[C@@]12C	.	.	?	21%	.
Cc1ccc(C)c(SCc2noc(C(=O)NCC3CCCO3)c2C(=O)O)c1 (stereo not drawn)	-3	-9	47%	37%	-1%
Clc1ccc(-c2noc(/C=C/c3ccccc3)n2)cc1	9	-3	62%	63%	-2%
CCCCc1nc2c(c3c1C[C@H](C)OC3)CN(C(=O)C1CCCCC1)CC2	.	.	.	.	-8%[11.5 µM]
CC(C)Oc1ccc(/C(O)=C2/C(=O)C(=O)N(CCN3CCOCC3)C2c2ccccc2)cc1 (stereo not drawn)	25*	112*	.	-1%	-1%
Cn1c(=O)c2c(nc(N3CCc4ccccc4C3)n2Cc2ccc(Br)cc2)n(C)c1=O	-3	-4	.	5%	-4%
COc1ccc(/C(N)=N/OC(=O)CN(C)S(=O)(=O)c2ccc(C)cc2)cc1	4	24	?	-21%	5%
O=C(CC(=O)c1ccccc1)Nc1cccnc1	24*	11	11%	13%	-7%
CCc1cccc(OCC2Cn3c(nc4c3c(=O)[nH]c(=O)n4C)O2)c1 (stereo not drawn)	-2	-4	12µM*	5%	-2%
CCCCOc1ccc(/C(N)=N/O)cc1	43*	82*	?	99%	-2%
Cc1ccc2nc(NCc3ccccc3)c(C=NCc3cccnc3)c(=O)n2c1	14*	30*	2%	-12%	0%
Cc1ccc2c(c1)N(C(=O)CCC(=O)NC1CCCCCC1)CCO2	8	7	?	10%	-3%
O=C(CSc1ccc(Cl)cc1)NNC(=O)c1ccco1	10	-8	15µM*	15%	-12%
COc1ccccc1-n1cnc2cc(NCc3ccccn3)ccc21	38*	113*	-22%	?	-4%
NS(=O)(=O)c1cc2c(cc1Cl)NC(c1ccccc1OCC(=O)O)NS2(=O)=O (stereo not drawn)	-1	22	16%	29%	4%
CS(=O)(=O)c1ccc(Sc2nc3ccccc3s2)c([N+](=O)[O-])c1	9	-6	?	13µM*	3%
Cc1csc(NC(=O)c2ccc(C)c(S(=O)(=O)N3CCOCC3)c2)n1	10	5	?	?	-2%
CCOC(=O)C1C(=O)NC(c2ccccc2)=NC1c1ccc(O)c(OC)c1 (stereo not drawn)	-1	8	-3%	46%	5%
Cc1ccc(N2CC(C(=O)N3CCOCC3)CC2=O)cc1Cl (stereo not drawn)	-4	1	-1%	0%	2%
O=C(O)c1ccc(Cl)c(S(=O)(=O)Nc2cccc(C(=O)Nc3cccc(C(F)(F)F)c3)c2)c1	8	28	10µM*	7%	2%
CC(=O)N(C)c1ccc(NS(=O)(=O)c2cccc3nsnc23)cc1	-1	-5	170%	3%	1%
CC(/C=N/Nc1ncc(C)c(=O)[nH]1)=C\c1ccccc1	13	25	13%	-10%	5%
SMILES	CHX counter	Shiga toxin inh	Pf growth 96h	Pf growth 48h	LmPK inh
CC(C)(C)Nc1c2ccccc2nc2ccccc12	-2	-5	8%	?	1%
CC(=O)c1cccc(NC(=S)NNC(=O)c2ccco2)c1	21*	33	?	17%	2%
C(=N\N=C\c1cccs1)/c1cccs1	45*	71*	?	411%	13%
Nc1nc2ccccc2n1/N=C/c1ccc([N+](=O)[O-])s1	6	14	1.5µM*	?	-1%
Cc1cc(SC#N)cc(C)c1NC(=O)CCl	2	4	58%	-11%	2%
COC(=O)Nc1sc2c(c1C(=O)NCc1ccco1)CCCC2	6	2	?	-17%	2%
CC(C)n1c(N2CCN(CC(=O)Nc3ccc4c(c3)OCCO4)CC2)nc2ccccc21	-2	15	5.9µM*	?	-3%
CCC1CC=CC2C1C(=O)N(Cc1ccccc1)C2c1ccc(C(F)(F)F)cc1 (stereo not drawn)	2	0	.	.	.
COC(=O)[C@@]1(Cc2ccc(OC)cc2)[C@H]2c3cc(C(=O)N4CCCC4)n(CCO)c3C[C@H]2CN1C(=O)c1ccccc1	-1	-13	4.7µM*	?	5%
CCN(CC)S(=O)(=O)c1cc(NC(=O)C(C)OC(=O)c2[nH]c(C)c(C(C)=O)c2C)ccc1C (stereo not drawn)	2	-6	?	3.7µM*	0%
Cc1ccc(Nc2nc(/N=C/N(C)C)n[nH]2)cc1C	51*	86*	145%	i	-7%
CCC(=O)Nc1ccc(/C(C)=N/NC(=O)c2c(Br)c(C)nn2C)cc1	-2	15	?	5%	-9%
CCOC(=O)Cc1ccc(NC(=O)c2ccc(C(C)(C)C)cc2)cc1	26	35	.	4.1µM*	2%
COc1ccc(C/C(C)=N\NC(=O)c2c[nH]c3ccccc23)cc1OC	29*	71*	8%	0%	-1%
COc1cccc(NC(=O)COC(=O)c2cc(=O)c3ccccc3o2)c1	.	.	-16%	12%	.
O=c1oc2cc(OCc3ccc(F)cc3F)ccc2cc1-c1ccc2ccccc2n1	2	-6	?	-12%	-1%
Cn1c(Cn2c(=O)sc3ccccc32)nnc1SCC(=O)N1CCc2ccccc21	-3	-3	5.2µM*	5%	3%
COc1ccc(-n2ncc3c(N(C)C4CCCCC4)ncnc32)cc1	45*	74*	0%	145%	-4%
Cc1nc(NCc2ccc3c(c2)OCO3)c2nnn(Cc3ccccc3)c2n1	2	5	12µM*	3%	-5%
COc1ccc(N2C(=O)NC(NC(=O)c3ccncc3)(C(F)(F)F)C2=O)cc1 (stereo not drawn)	-1	-18	54%	2%	0%
